PubChem BioAssay (EPA / NIEHS)
Results filed as inconclusive are left out. The source made the active and inactive calls. How the source made its calls, unless noted: active means hit-call score of the fitted dose curve at least 0.9, where 1 is the maximum; inactive means score below 0.9.

What was measured:
[1] = molecular target: Myc proto-oncogene protein (Homo sapiens) (UniProt P01106); assay: ATG_Myc_CIS: Attagene CIS-FACTORIAL HepG2 Assay for human Myelocytomatosis (Myc) Proto-Oncogene Transcription Factor (AID 2282990); details: HepG2, Attagene cis-reporter transcription factor activity; actives raise or lower the signal
Myc proto-oncogene protein (Homo sapiens), sequence (P01106 whole entry, looked up): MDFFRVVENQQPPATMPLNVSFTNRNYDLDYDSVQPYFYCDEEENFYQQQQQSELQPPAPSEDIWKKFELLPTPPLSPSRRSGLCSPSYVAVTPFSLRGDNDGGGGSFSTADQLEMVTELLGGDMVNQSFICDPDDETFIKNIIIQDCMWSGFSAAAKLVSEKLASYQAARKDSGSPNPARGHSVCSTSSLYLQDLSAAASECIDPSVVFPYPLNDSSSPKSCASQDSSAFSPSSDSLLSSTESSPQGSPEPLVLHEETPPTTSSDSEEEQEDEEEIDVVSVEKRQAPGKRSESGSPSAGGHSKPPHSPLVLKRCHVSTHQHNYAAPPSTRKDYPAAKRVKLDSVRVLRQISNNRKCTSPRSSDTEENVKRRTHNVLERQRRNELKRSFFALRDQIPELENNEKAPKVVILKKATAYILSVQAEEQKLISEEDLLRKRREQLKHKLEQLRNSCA
In short: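 Transiently transfected HepG2 cells bearing cis-promoter reporter units for endogenous transcription factors; 24 h exposure. Reporter mRNA measured by RT-PCR, 6-FAM primer extension, HpaI cut and capillary electrophoresis; bidirectional fit relative to DMSO.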

[2] = ATG_NF_kB_CIS: Attagene CIS-FACTORIAL HepG2 Assay for human Nuclear Factor Kappa B (NF-kB) (AID 2282991); details: HepG2 Attagene cis-factorial NF-kB reporter mRNA; actives raise or lower the signal
In short: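 HepG2, transient multi-reporter transfection, cis promoter elements (endogenous TFs). 24 h exposure. Total RNA → RT → PCR → 6-FAM label → HpaI → CE. Gain/loss vs DMSO.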

[3] = ATG_NRF2_ARE_CIS: Attagene CIS-FACTORIAL HepG2 Assay for human Nuclear Factor Erythroid 2 Related Factor 2 (NFR2) response to Antioxidant Response Elements (ARE) (AID 2282992); details: HepG2 Attagene ARE/NRF2 reporter, transcription factor activity; actives raise or lower the signal;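 on AC50: reporter mRNA level measured by RT-PCR and capillary electrophoresis fluorescence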
In short: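 Readout: reporter mRNA quantified by RT-PCR plus FAM-labelled primer extension, HpaI digestion and capillary electrophoresis, 24 h after dosing transfected HepG2 cells. Gain or loss of signal is fitted bidirectionally against DMSO baseline.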

[4] = ATG_Oct_MLP_CIS: Attagene CIS-FACTORIAL HepG2 Assay for human Octamer-Binding Transcription Factor (Oct) (AID 2282993); details: HepG2 Attagene cis-factorial Oct reporter, mRNA; actives raise or lower the signal
In short: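 Using HepG2 cells bearing transfected cis-reporter constructs, mRNA induction was read after 24 h by fluorescent RT-PCR and capillary electrophoresis, with DMSO defining baseline for gain- or loss-of-signal fits.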

[5] = molecular target: Cellular tumor antigen p53 (Homo sapiens) (UniProt P04637); assay: ATG_p53_CIS: Attagene CIS-FACTORIAL HepG2 Assay for human p53 Transcription Factor (AID 2282994); details: HepG2 p53 cis-element reporter, Attagene mRNA; actives raise or lower the signal
Cellular tumor antigen p53 (Homo sapiens), sequence (P04637 whole entry, looked up): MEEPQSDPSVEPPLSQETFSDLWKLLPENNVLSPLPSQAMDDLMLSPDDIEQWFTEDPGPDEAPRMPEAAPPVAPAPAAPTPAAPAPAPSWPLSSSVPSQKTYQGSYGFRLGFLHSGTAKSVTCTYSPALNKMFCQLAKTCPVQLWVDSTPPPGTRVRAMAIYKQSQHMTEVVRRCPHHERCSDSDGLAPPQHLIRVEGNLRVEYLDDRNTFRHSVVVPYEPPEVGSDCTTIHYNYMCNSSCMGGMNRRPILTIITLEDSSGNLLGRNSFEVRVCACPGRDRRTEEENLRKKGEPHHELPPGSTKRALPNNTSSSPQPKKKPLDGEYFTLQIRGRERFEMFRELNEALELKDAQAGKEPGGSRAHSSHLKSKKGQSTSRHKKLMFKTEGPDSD
In short: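 Read-out: reporter mRNA by RT-PCR plus capillary electrophoresis with fluorescence detection. Human HepG2 liver cells carried transfected multi-reporter cis-element constructs, dosed 24 h. Gain or loss of signal fitted bidirectionally against DMSO control.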

[6] = BSK_3C_TissueFactor: BioMAP Diversity Plus: 3C Assay for Tissue Factor Biomarker Activity (AID 2282997); details: BioMAP 3C HUVEC, tissue factor biomarker readout; actives raise or lower the signal
In short: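 After a 24 h chemical exposure of primary human umbilical vein endothelial cells, Tissue Factor levels were quantified by ELISA.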

[7] = BSK_3C_uPAR: BioMAP Diversity Plus: 3C Assay for Urokinase-type plasminogen activator receptor (uPAR) Biomarker Activity (AID 2282998); details: BioMAP 3C HUVEC, uPAR biomarker ELISA; actives raise or lower the signal
In short: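 In this endothelial cell-based assay, human umbilical vein primary cells were treated with chemicals and harvested at 24 h. uPAR was quantified using ELISA, with gains or losses fitted relative to DMSO controls.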

[8] = BSK_3C_VCAM1: BioMAP Diversity Plus: 3C Assay for Vascular cell adhesion molecule 1 (VCAM1) Biomarker Activity (AID 2282999); details: BioMAP 3C HUVEC, VCAM1 ELISA, cytokine-stimulated; actives raise or lower the signal
In short: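 HUVEC primary cells, 24 h compound exposure; VCAM-1 by ELISA; gain/loss of signal fitted bidirectionally vs DMSO baseline.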

[9] = BSK_4H_Eotaxin3: BioMAP Diversity Plus: 4H Assay for Eotaxin 3 Biomarker Activity (AID 2283000); details: primary human endothelial cells (HUVEC); actives raise or lower the signal;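 further: CCL26 protein level quantified by ELISA in parallel with SRB cytotoxicity check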
In short: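 Chemicals were added to human umbilical vein endothelium cultures, and Eotaxin-3 was quantified by ELISA at 24 h. Values were derived by bidirectional fitting with DMSO serving as negative control and activity baseline.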

[10] = molecular target: human Peroxisome Proliferator-activated Receptor alpha (PPARa), PPARA (gene 5465) (UniProt Q07869); assay: ATG_PPARa_TRANS: Attagene TRANS-FACTORIAL HepG2 Assay for human Peroxisome Proliferator-activated Receptor alpha (PPARa) (AID 2283001; active means hit-call score of the fitted dose curve at least 0.9, where 1 is the maximum)
human Peroxisome Proliferator-activated Receptor alpha (PPARa), PPARA (gene 5465), sequence (Q07869 whole entry, looked up, the tested form may be a part): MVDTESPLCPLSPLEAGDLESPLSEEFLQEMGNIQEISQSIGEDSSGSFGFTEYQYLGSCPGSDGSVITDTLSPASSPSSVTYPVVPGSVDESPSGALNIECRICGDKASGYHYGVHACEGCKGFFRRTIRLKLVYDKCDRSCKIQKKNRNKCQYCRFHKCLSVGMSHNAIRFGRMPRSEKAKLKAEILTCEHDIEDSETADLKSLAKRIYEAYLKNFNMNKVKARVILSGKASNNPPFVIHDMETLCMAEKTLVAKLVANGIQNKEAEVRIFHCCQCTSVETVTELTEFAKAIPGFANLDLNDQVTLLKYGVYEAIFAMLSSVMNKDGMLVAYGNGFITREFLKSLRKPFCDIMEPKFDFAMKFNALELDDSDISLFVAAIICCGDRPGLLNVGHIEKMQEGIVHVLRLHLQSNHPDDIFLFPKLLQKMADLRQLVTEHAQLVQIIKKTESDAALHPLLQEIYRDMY
In short: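 Transient HepG2 transfection, GAL4-UAS reporters, NR-Gal4 chimeras; 24 h compound exposure. Readout: reporter transcripts by RT-PCR, 6-FAM primer extension, HpaI digest, capillary electrophoresis. Positive direction vs DMSO baseline.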

[11] = molecular target: human Peroxisome Proliferator-activated Receptor delta (PPARd), PPARD (gene 5467) (UniProt Q03181); assay: ATG_PPARd_TRANS: Attagene TRANS-FACTORIAL HepG2 Assay for human Peroxisome Proliferator-activated Receptor delta (PPARd) (AID 2283002; active means hit-call score of the fitted dose curve at least 0.9, where 1 is the maximum)
human Peroxisome Proliferator-activated Receptor delta (PPARd), PPARD (gene 5467), sequence (Q03181 whole entry, looked up, the tested form may be a part): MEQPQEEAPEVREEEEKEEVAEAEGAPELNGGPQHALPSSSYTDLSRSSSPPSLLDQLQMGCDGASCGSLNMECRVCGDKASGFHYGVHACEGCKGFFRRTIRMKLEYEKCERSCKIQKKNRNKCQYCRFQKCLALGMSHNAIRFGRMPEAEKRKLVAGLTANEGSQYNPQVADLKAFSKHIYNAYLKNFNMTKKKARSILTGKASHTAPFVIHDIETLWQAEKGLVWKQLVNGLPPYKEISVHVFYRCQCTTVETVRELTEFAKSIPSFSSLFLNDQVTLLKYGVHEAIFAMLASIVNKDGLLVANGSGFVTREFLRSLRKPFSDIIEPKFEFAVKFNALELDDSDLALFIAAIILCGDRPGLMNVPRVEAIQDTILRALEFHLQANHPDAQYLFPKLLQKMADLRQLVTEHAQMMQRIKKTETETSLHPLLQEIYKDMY
In short: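 HepG2 cells transiently transfected with GAL4-UAS multiplexed reporter units driven by exogenous chimeric NR-GAL4 proteins; 24 h compound exposure. Reporter mRNA measured by RT-PCR, 6-FAM primer extension, HpaI digestion and capillary electrophoresis; gain of signal fitted relative to DMSO.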

[12] = read-out: Intercellular Adhesion Molecule 1 (ICAM1), ICAM1 (gene 3383); assay: BSK_3C_ICAM1: BioMAP Diversity Plus: 3C Assay for Intercellular Adhesion Molecule 1 (ICAM1) Biomarker Activity (AID 2283003); details: primary human endothelial cells (HUVEC); actives raise or lower the signal
In short: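 Using DMSO as baseline, bidirectional curve fitting was applied to ICAM-1 ELISA signals from HUVEC in the 3C system, measured 24 h after compound addition.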

[13] = BSK_3C_Proliferation: Cell Proliferation Assessment in the BioMAP Diversity Plus: 3C Assay (AID 2283006); details: primary human endothelial cells (HUVEC);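 on AC50: potency may reflect either rise or fall in cell number versus DMSO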
In short: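 Measured here: sulforhodamine B (0.1%) staining of TCA-fixed sub-confluent umbilical vein endothelial cultures 48 h post-dosing, absorbance 560 nm. DMSO served as negative control and baseline; both signal gain and loss were modelled.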

[14] = molecular target: Nuclear receptor subfamily 1 group I member 2 (Homo sapiens) (UniProt O75469); assay: ATG_PXR_TRANS: Attagene TRANS-FACTORIAL HepG2 Assay for human Pregnane X Receptor (PXR) (AID 2283008; active means hit-call score of the fitted dose curve at least 0.9, where 1 is the maximum)
Nuclear receptor subfamily 1 group I member 2 (Homo sapiens), sequence (O75469 whole entry, looked up, the tested form may be a part): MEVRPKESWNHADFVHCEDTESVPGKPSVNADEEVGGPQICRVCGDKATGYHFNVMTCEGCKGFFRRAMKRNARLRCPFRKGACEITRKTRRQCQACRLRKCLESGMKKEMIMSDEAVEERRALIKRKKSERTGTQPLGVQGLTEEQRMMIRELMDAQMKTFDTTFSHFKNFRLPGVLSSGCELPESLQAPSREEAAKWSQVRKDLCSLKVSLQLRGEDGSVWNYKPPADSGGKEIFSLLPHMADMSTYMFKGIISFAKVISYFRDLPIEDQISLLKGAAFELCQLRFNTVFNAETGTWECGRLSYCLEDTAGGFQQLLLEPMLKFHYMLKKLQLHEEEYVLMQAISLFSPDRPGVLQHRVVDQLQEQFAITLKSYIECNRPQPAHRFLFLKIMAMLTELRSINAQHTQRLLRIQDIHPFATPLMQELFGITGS
In short: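 Trans-factorial format: exogenous NR-Gal4 fusion activity, not endogenous factor, in transfected human HepG2 liver cells. After 24 h dosing, RNA isolated, reverse-transcribed, amplified and resolved by capillary electrophoresis; induction scored versus DMSO.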

[15] = molecular target: human RAR-related Orphan Receptor gamma (RORg), RORC (gene 6097) (UniProt P51449); assay: ATG_RORg_TRANS: Attagene TRANS-FACTORIAL HepG2 Assay for human RAR-related Orphan Receptor gamma (RORg) (AID 2283011; active means hit-call score of the fitted dose curve at least 0.9, where 1 is the maximum)
human RAR-related Orphan Receptor gamma (RORg), RORC (gene 6097), sequence (P51449 whole entry, looked up, the tested form may be a part): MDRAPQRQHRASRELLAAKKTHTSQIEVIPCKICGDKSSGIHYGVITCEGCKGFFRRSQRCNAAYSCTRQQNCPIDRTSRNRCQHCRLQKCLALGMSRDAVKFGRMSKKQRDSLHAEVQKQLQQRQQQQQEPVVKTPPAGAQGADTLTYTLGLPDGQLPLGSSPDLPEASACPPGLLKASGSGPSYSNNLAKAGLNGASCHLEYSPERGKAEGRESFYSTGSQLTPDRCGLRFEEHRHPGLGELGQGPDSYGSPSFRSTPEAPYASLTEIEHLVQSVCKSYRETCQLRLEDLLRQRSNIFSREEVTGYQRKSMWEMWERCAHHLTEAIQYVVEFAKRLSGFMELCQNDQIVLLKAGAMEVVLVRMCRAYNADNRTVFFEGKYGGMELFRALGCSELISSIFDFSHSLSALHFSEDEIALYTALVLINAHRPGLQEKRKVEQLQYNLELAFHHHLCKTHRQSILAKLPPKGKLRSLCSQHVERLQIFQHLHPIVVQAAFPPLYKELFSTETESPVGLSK
In short: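 First, HepG2 liver cells were transfected with GAL4-UAS-driven reporter constructs and the RORg-Gal4 fusion. Next, they were treated with chemical for 24 h. Finally, reporter mRNA was quantified by RT-PCR and capillary electrophoresis, with upward activity fitted against DMSO.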

[16] = molecular target: Peroxisome proliferator-activated receptor gamma (Homo sapiens) (UniProt P37231); assay: ATG_PPARg_TRANS: Attagene TRANS-FACTORIAL HepG2 Assay for human Peroxisome Proliferator-activated Receptor-gamma (PPARg) (AID 2283007; active means hit-call score of the fitted dose curve at least 0.9, where 1 is the maximum)
Peroxisome proliferator-activated receptor gamma (Homo sapiens), sequence (P37231 whole entry, looked up): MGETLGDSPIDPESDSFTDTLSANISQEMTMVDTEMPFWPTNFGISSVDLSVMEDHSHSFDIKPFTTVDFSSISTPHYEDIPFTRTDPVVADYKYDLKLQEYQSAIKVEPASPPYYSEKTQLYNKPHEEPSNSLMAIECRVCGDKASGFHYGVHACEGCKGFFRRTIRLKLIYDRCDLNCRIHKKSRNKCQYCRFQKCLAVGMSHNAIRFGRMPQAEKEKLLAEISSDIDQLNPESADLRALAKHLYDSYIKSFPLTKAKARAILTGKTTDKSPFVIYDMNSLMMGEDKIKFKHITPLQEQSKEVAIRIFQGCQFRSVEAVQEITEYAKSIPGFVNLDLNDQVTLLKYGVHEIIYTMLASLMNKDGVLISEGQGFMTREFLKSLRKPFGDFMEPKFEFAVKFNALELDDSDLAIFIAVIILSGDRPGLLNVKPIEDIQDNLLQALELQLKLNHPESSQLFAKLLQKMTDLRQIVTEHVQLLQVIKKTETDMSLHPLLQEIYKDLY
In short: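 Multiplexed reporter transcription units in HepG2, 24 h dosing, reporter transcripts quantified by fluorescent RT-PCR and capillary electrophoresis. Increase over DMSO scored.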

[17] = molecular target: human Retinoic Acid Receptor gamma (RARg), RARG (gene 5916) (UniProt P13631); assay: ATG_RARg_TRANS: Attagene TRANS-FACTORIAL HepG2 Assay for human Retinoic Acid Receptor gamma (RARg) (AID 2283009; active means hit-call score of the fitted dose curve at least 0.9, where 1 is the maximum)
human Retinoic Acid Receptor gamma (RARg), RARG (gene 5916), sequence (P13631 whole entry, looked up, the tested form may be a part): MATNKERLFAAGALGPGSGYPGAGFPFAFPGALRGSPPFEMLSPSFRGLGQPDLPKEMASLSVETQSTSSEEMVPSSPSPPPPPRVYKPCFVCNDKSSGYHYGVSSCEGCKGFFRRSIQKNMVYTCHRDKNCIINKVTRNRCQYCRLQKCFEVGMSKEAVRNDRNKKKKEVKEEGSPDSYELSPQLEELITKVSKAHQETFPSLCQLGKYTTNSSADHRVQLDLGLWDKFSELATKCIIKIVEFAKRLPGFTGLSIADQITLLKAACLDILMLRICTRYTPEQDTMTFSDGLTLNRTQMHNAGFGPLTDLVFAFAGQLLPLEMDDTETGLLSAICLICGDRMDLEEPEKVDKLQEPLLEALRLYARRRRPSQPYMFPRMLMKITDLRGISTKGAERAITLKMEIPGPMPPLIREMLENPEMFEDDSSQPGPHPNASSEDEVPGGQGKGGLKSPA
In short: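 Gain-of-signal relative to DMSO is reported from fluorescent capillary electrophoresis of RT-PCR reporter products. These came from HepG2 cells expressing transfected RARg-GAL4 chimeras with UAS reporters, harvested 24 h after dosing.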

[18] = molecular target: Retinoic acid receptor alpha (Homo sapiens) (UniProt P10276); assay: ATG_RARa_TRANS: Attagene TRANS-FACTORIAL HepG2 Assay for human Retinoic Acid Receptor alpha (RARa) (AID 2283005; active means hit-call score of the fitted dose curve at least 0.9, where 1 is the maximum)
Retinoic acid receptor alpha (Homo sapiens), sequence (P10276 whole entry, looked up, the tested form may be a part): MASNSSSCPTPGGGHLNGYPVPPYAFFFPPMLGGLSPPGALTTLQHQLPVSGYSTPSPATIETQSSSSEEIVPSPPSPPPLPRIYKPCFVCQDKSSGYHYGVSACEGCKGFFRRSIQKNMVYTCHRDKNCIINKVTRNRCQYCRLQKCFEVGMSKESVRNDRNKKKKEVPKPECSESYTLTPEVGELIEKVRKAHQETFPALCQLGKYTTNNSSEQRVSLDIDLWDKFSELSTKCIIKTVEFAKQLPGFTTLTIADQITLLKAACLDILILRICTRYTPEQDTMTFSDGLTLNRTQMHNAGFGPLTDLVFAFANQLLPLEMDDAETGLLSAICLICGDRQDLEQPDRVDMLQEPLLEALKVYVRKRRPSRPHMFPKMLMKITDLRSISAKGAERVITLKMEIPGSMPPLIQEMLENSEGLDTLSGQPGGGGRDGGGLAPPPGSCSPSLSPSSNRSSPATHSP
In short: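 HepG2 transiently transfected with multiplex GAL4-UAS reporter units including a human RARa–GAL4 chimera; 24 h compound exposure. Reporter mRNA quantified by RT-PCR, 6-FAM labeling and capillary electrophoresis; gain of signal versus DMSO.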

[19] = molecular target: human RAR-related Orphan Receptor beta (RORb), RORB (gene 6096) (UniProt Q92753); assay: ATG_RORb_TRANS: Attagene TRANS-FACTORIAL HepG2 Assay for human RAR-related Orphan Receptor beta (RORb) (AID 2283010; active means hit-call score of the fitted dose curve at least 0.9, where 1 is the maximum)
human RAR-related Orphan Receptor beta (RORb), RORB (gene 6096), sequence (Q92753 whole entry, looked up, the tested form may be a part): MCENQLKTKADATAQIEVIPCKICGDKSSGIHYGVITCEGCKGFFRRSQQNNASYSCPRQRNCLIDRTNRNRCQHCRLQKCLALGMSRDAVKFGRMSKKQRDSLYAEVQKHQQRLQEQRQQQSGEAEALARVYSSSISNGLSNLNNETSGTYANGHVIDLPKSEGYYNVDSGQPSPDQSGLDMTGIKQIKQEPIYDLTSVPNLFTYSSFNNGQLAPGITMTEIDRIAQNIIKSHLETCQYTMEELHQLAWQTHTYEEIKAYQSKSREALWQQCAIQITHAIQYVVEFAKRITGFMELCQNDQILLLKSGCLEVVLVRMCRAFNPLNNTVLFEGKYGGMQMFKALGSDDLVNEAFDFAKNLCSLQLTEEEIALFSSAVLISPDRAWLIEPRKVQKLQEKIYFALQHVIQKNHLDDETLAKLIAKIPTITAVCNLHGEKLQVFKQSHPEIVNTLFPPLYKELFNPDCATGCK
In short: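 Multiplexed transcription-factor reporter assay: HepG2 cells transiently carrying NR-Gal4/GAL4-UAS constructs, 24 h treatment, mRNA quantified by RT-PCR plus capillary electrophoresis fluorescence; activity scored as induction over DMSO.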

[20] = molecular target: human Retinoic Acid Receptor beta (RARb), RARB (gene 5915) (UniProt P10826); assay: ATG_RARb_TRANS: Attagene TRANS-FACTORIAL HepG2 Assay for human Retinoic Acid Receptor beta (AID 2283004; active means hit-call score of the fitted dose curve at least 0.9, where 1 is the maximum)
In short: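 Transient transfection of HepG2 with multiple reporter units → chemical dosing, 24 h → total RNA isolation → RT with oligo(dT) → reporter-specific PCR, 6-FAM primer extension, HpaI digest → capillary electrophoresis. Positive direction vs DMSO control.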

Measured: AC50

CCCCN(CCCC)CCCC
not listed: [16] | [17] | [18] | [19] | [20]
inactive: all other assays above

C[C@]12C=CC(=O)C=C1CC[C@@H]1[C@@H]2C(=O)C[C@@]2(C)[C@H]1CC[C@]2(O)C(=O)CO
not listed: [6] | [11] | [17] | [18] | [19] | [20]
inactive: all other assays above

CNCc1cc(F)ccc1Oc1ccc(Cl)c(Cl)c1
active: [6] 12.5 µM | [7] 30.9 µM | [13] 23.9 µM
not listed: [10] | [18] | [19] | [20]
inactive: all other assays above

C=CCOC(=O)c1ccccc1C(=O)OCC=C
active: [3] 27.2 µM
not listed: [6] | [11] | [15] | [20]
inactive: all other assays above

CN1CCN(Cc2cc(-c3ccc4[nH]c(=O)oc4c3)co2)[C@@H](c2ccc(F)cc2)C1
inactive: [1] | [8] | [9] | [10] | [11] | [12] | [14]
active: [2] 8.72 µM | [3] 61.4 µM | [4] 45.4 µM | [5] 12.1 µM | [7] 26.7 µM | [13] 23.4 µM | [16] 42.4 µM

Cc1ccc(C)c(O)c1C
not listed: [15] | [18]
inactive: all other assays above

Cc1cccc(C)c1O
not listed: [11] | [16] | [18] | [19] | [20]
inactive: all other assays above
